This passage reports growth results from PubChem BioAssay (NCI).

Test systems include SK-MEL-2 melanoma; EKVX NSCLC; SN12C renal; UO-31 renal; TK-10 renal; ACHN renal; A498 renal; CCRF-CEM leukemia; MOLT-4 leukemia; SR leukemia; RPMI-8226 leukemia; OVCAR-8 ovarian; OVCAR-5 ovarian; OVCAR-4 ovarian; SK-OV-3 ovarian; IGROV1 ovarian; OVCAR-3 ovarian; HS 578T breast; NCI/ADR-RES ovarian.
Holding throughout (test): NCI-60 one-dose screen, 48 h (100 = growth as untreated, 0 = no growth, -100 = all killed)
Common to all, as to conditions: 10 µM

The panel holds about 83,000 compounds, 20% with a hit somewhere; the sample as a whole holds those more often.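 Testing used 96-well plates and a 48-hour single-concentration exposure. Example: -40 means 40% of the starting cells died.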 A number with no mark means an inactive call. Calls of active or inactive are those of the source. Rule for the calls: active = growth percent below 10; inactive = the rest.

On to `O=C(Nc1nc(-c2ccccc2)nc2c1sc(=S)n2-c1ccccc1)C(F)(F)F`, for which the growth in the experiment on SK-MEL-2 melanoma was 104%; with EKVX NSCLC it was 97.2%; with SN12C renal it was 95.3%; in the experiment on UO-31 renal, 81.2%; in the experiment on TK-10 renal it was 117%; in the experiment with ACHN renal, 91.3%. Besides, the growth with A498 renal was 80.4%; in the experiment with CCRF-CEM leukemia, 80.8%; with MOLT-4 leukemia, 77.2%; in the experiment with SR leukemia, 89.8%; in the experiment on RPMI-8226 leukemia it was 88.5%; with OVCAR-8 ovarian it was 86.6%. The growth in the experiment with OVCAR-5 ovarian is 105%; with OVCAR-4 ovarian, 92.3%; in the experiment on SK-OV-3 ovarian, 91.6%; in the experiment on IGROV1 ovarian it was 106%; with OVCAR-3 ovarian, 105%; in the experiment with HS 578T breast it was 96.6%. The growth with NCI/ADR-RES ovarian is 95.7%.

As to `CCN(CC)CCOc1cccc2c1C(=O)c1ccccc1C2=O`, the growth with SK-MEL-2 melanoma is 91.8%; in the experiment on EKVX NSCLC, 95.2%; in the experiment on SN12C renal it was 90.9%; in the experiment with UO-31 renal, 62.2%; in the experiment with TK-10 renal it was 97.6%; in the experiment on ACHN renal, 92.5%. The growth was 87.5% in the experiment with A498 renal; 92.6% with CCRF-CEM leukemia; 96.4% with MOLT-4 leukemia; 88.4% in the experiment on SR leukemia; 86% in the experiment with RPMI-8226 leukemia; 85.7% with OVCAR-8 ovarian. For the same molecule, the growth is 102% in the experiment on OVCAR-5 ovarian; 86.7% in the experiment with OVCAR-4 ovarian; 82.2% in the experiment on SK-OV-3 ovarian; 102% with IGROV1 ovarian; 102% with OVCAR-3 ovarian; 90% in the experiment on HS 578T breast. The growth with NCI/ADR-RES ovarian was 92.5%.

Take `Cc1ccc(NCCNCC(C)(C)O)c2c(=O)c3ccc(Cl)cc3sc12`: the growth was 57.4% with SK-MEL-2 melanoma; 71.8% with EKVX NSCLC; 34% in the experiment on SN12C renal; 41.2% in the experiment on UO-31 renal; 74.2% in the experiment with TK-10 renal; 3.43% (active) in the experiment with ACHN renal. In addition, the growth with A498 renal is 59%; in the experiment with CCRF-CEM leukemia it was -14.4% (active); in the experiment on MOLT-4 leukemia, -30.7% (active); with SR leukemia, -31.2% (active); in the experiment with RPMI-8226 leukemia, -12.9% (active); with OVCAR-8 ovarian it was 32.2%. For the same molecule, the growth was 59.9% in the experiment with OVCAR-5 ovarian; 62.5% in the experiment with OVCAR-4 ovarian; 79.1% with SK-OV-3 ovarian; 29.8% with IGROV1 ovarian; -13.4% (active) with OVCAR-3 ovarian; 50.4% in the experiment on HS 578T breast. The growth in the experiment with NCI/ADR-RES ovarian is 45.9%.

As to `C1CN(CC2CCC(CN3CCOCC3)O2)CCO1` (configuration not stated), the growth is 107% in the experiment with SK-MEL-2 melanoma; 100% with EKVX NSCLC; 106% in the experiment with SN12C renal; 93.6% in the experiment with UO-31 renal; 95.8% with TK-10 renal; 38.9% in the experiment on ACHN renal. Besides, the growth in the experiment with A498 renal was 117%; in the experiment on CCRF-CEM leukemia, 50.4%; in the experiment with MOLT-4 leukemia, 68.2%; with SR leukemia it was 61.7%; in the experiment with RPMI-8226 leukemia, 92.3%; with OVCAR-8 ovarian, 104%. Further, the growth in the experiment with OVCAR-5 ovarian is 109%; with OVCAR-4 ovarian, 107%; in the experiment on SK-OV-3 ovarian, 90.2%; in the experiment with IGROV1 ovarian it was 108%; in the experiment on OVCAR-3 ovarian, 112%; with HS 578T breast it was 104%. For the same molecule, in the experiment with NCI/ADR-RES ovarian, the growth was 101%.

`COc1cc(OC)c2c(=O)c(O)c(-c3ccccc3)oc2c1`: the growth in the experiment on SK-MEL-2 melanoma is 87.3%; in the experiment with EKVX NSCLC, 83.4%; in the experiment on SN12C renal, 73.3%; in the experiment on UO-31 renal, 53.8%; in the experiment with TK-10 renal, 96.8%; with ACHN renal, 68%. Also, the growth was 69.6% in the experiment with A498 renal; 47.8% in the experiment on CCRF-CEM leukemia; 54.3% with MOLT-4 leukemia; 40.1% with SR leukemia; 68.9% with RPMI-8226 leukemia; 61.9% in the experiment on OVCAR-8 ovarian. For the same molecule, the growth in the experiment on OVCAR-5 ovarian was 89%; in the experiment on OVCAR-4 ovarian, 65.3%; in the experiment with SK-OV-3 ovarian, 81.1%; in the experiment on IGROV1 ovarian, 78.8%; with OVCAR-3 ovarian, 68.4%; in the experiment on HS 578T breast, 88.9%. Further, the growth in the experiment with NCI/ADR-RES ovarian was 65.9%.

For the molecule `COc1cc(-c2nn(-c3cccc(NC(=O)CCN4CCN(Cc5ccccc5)CC4)c3)cc2-c2ccncc2)ccc1Cl`, the growth was -31.2% (active) in the experiment on SK-MEL-2 melanoma; 48.2% in the experiment with EKVX NSCLC; 41.7% in the experiment with SN12C renal; 15.6% in the experiment with UO-31 renal; 26.1% with TK-10 renal; 24.1% with ACHN renal. The growth in the experiment on A498 renal was -8.39% (active); in the experiment with CCRF-CEM leukemia, 4.24% (active); in the experiment on MOLT-4 leukemia, 5.06% (active); with SR leukemia, -28.5% (active); in the experiment with RPMI-8226 leukemia, -23.2% (active); with OVCAR-8 ovarian, 12.7%. Further, the growth was 22.9% in the experiment on OVCAR-5 ovarian; 36.2% with OVCAR-4 ovarian; 22.3% in the experiment on SK-OV-3 ovarian; 31.9% with IGROV1 ovarian; 7.04% (active) in the experiment with OVCAR-3 ovarian; 2.23% (active) in the experiment on HS 578T breast. In addition, the growth in the experiment with NCI/ADR-RES ovarian was -21.4% (active).

Regarding `O=C(CCCCC(=O)Oc1c(Cl)cc(Cl)cc1[N+](=O)[O-])Oc1c(Cl)cc(Cl)cc1[N+](=O)[O-]`, the growth was 93.6% in the experiment on SK-MEL-2 melanoma; 93.2% with EKVX NSCLC; 105% with SN12C renal; 87.1% in the experiment on UO-31 renal; 91.3% in the experiment on TK-10 renal; 105% with ACHN renal. Further, the growth with A498 renal was 114%; in the experiment with CCRF-CEM leukemia, 73.6%; in the experiment with MOLT-4 leukemia, 78.1%; with SR leukemia, 85.4%; in the experiment on RPMI-8226 leukemia it was 92.9%; in the experiment on OVCAR-8 ovarian, 106%. The growth was 109% in the experiment with OVCAR-5 ovarian; 104% in the experiment with OVCAR-4 ovarian; 103% in the experiment with SK-OV-3 ovarian; 101% in the experiment with IGROV1 ovarian; 105% with OVCAR-3 ovarian; 105% with HS 578T breast. Moreover, the growth with NCI/ADR-RES ovarian was 102%.

In the case of `Cc1ccc(Cl)cc1NC(=O)CCl`, the growth is 86.9% with SK-MEL-2 melanoma; 119% with EKVX NSCLC; 84% in the experiment on SN12C renal; 91.3% in the experiment with UO-31 renal; 96% in the experiment on TK-10 renal; 104% with ACHN renal. Moreover, the growth in the experiment on A498 renal was 105%; in the experiment with CCRF-CEM leukemia it was 28.4%; in the experiment with MOLT-4 leukemia, 32%; in the experiment with SR leukemia, 43.2%; with RPMI-8226 leukemia, 43.8%; with OVCAR-8 ovarian, 88%. Moreover, the growth is 136% in the experiment on OVCAR-5 ovarian; 76.9% in the experiment on OVCAR-4 ovarian; 93.5% with SK-OV-3 ovarian; 64.4% with IGROV1 ovarian; 99% in the experiment with OVCAR-3 ovarian; 94.2% in the experiment on HS 578T breast. In the experiment with NCI/ADR-RES ovarian, the growth was 102%.
